Source: PubChem BioAssay (NCATS)
Activity calls are given as the source filed them. How the calls were made is not given here.

Assays:
[1] = Ebola virus entry assay, blue channel fluorescence
[2] = Ebola virus entry assay, ratio channel

**Q.** With `CCOC(=O)O[C@]1(C(=O)OCCl)CC[C@H]2[C@@H]3CCC4=CC(=O)C=C[C@]4(C)[C@H]3[C@@H](O)C[C@@]21C` as the molecule, how does the outcome [1] read?
**A.** inactive

**Q.** What about the outcome [2] of the same molecule?
**A.** inactive

**Q.** Which results are given for `COc1cc(C(=O)N2CCCCCCC2)cc(OC)c1OC`?
**A.** outcome [1]: inactive; outcome [2]: inactive

**Q.** Which results are given for `O=C(O)c1ccccc1Nc1cccc(C(F)(F)F)c1`?
**A.** outcome [1]: inactive; outcome [2]: inactive

**Q.** Which results are given for `O=C1C(O)=C(O)C(=O)C(O)=C1O`?
**A.** outcome [1]: inactive; outcome [2]: inactive

**Q.** What does the source list for `CCCCCCCCCCCCCCCCCC(=O)OCC(O)CO` (stereo unspecified)?
**A.** outcome [1]: inactive; outcome [2]: inactive

**Q.** Which results are given for `Cn1c(=O)c2c(ncn2CC(=O)O)n(C)c1=O`?
**A.** outcome [1]: inactive; outcome [2]: inactive

**Q.** With `Cc1nnc(NS(=O)(=O)c2ccc(N)cc2)s1` as the molecule, how does the outcome [1] read?
**A.** inactive

**Q.** What about the outcome [2] of the same molecule?
**A.** inactive

**Q.** For `CO[C@]12C[C@@H](COC(=O)c3cncc(Br)c3)CN(C)[C@@H]1Cc1cn(C)c3cccc2c13`, which AC50 [1] is on record?
**A.** 22.4 µM (active)

**Q.** And the AC50 [2]?
**A.** 20 µM (active)

**Q.** For `CCOC(=O)NNc1ccc(N(CC)CC(C)O)nn1` (stereo unspecified), which outcome [1] is on record?
**A.** inactive

**Q.** What about the outcome [2] of the same molecule?
**A.** inactive

**Q.** Which results are given for `Cc1ccc(-c2ccccc2C#N)cc1`?
**A.** outcome [1]: inactive; outcome [2]: inactive

**Q.** Which outcome [1] does the source give for `CC(C)C(=O)c1c(C(C)C)nn2ccccc12` here?
**A.** inactive

**Q.** And the outcome [2]?
**A.** inactive

**Q.** What does the source list for `CC(=O)OCC(=O)[C@@]1(O)[C@H](OC(C)=O)C[C@H]2[C@@H]3CCC4=CC(=O)C=C[C@]4(C)[C@@]3(F)[C@@H](O)C[C@@]21C`?
**A.** outcome [1]: inactive; outcome [2]: inactive

**Q.** Which results are given for `CCN(CC)CC(=O)Oc1ccc(NC(C)=O)cc1`?
**A.** outcome [1]: inactive; outcome [2]: inactive

**Q.** With `Cc1ccc(Cl)c(Nc2ccccc2C(=O)O)c1Cl` as the molecule, how does the outcome [1] read?
**A.** inactive

**Q.** What about the outcome [2] of the same molecule?
**A.** inactive

**Q.** With `CCCCN(CCCC)CCCOC(=O)c1ccc(N)cc1` as the molecule, how does the outcome [1] read?
**A.** inactive

**Q.** And the AC50 [2]?
**A.** 8.91 µM (active)

**Q.** What does the source list for `c1ccc2c(CC3=NCCN3)cccc2c1`?
**A.** AC50 [1]: 39.8 µM (active); outcome [2]: inactive

**Q.** With `Cc1oc(=O)oc1CN1CCN(c2cc3c(cc2F)c(=O)c(C(=O)O)c2n3C(C)S2)CC1` (stereo unspecified) as the molecule, how does the outcome [1] read?
**A.** inactive

**Q.** And the outcome [2]?
**A.** inactive

**Q.** What does the source list for `CC[C@@]1(O)C(=O)OCc2c1cc1n(c2=O)Cc2c-1nc1ccccc1c2/C=N/OC(C)(C)C`?
**A.** outcome [1]: inactive; outcome [2]: inactive

**Q.** Which results are given for `CC(Cc1ccccc1)N(C)Cc1ccco1` (stereo unspecified)?
**A.** outcome [1]: inactive; outcome [2]: inactive

**Q.** For `O=C(O)Cc1cccc2ccccc12`, which outcome [1] is on record?
**A.** inactive

**Q.** What about the outcome [2] of the same molecule?
**A.** inactive

**Q.** With `NC(=O)NS(=O)(=O)c1ccc(N)cc1` as the molecule, how does the outcome [1] read?
**A.** inactive

**Q.** What about the outcome [2] of the same molecule?
**A.** inactive

**Q.** Which results are given for `CC1CC(OC(=O)c2ccccc2O)CC(C)(C)C1` (stereo unspecified)?
**A.** outcome [1]: inactive; outcome [2]: inactive

**Q.** With `CCC(CC)(CNC(=O)CCCO)c1cccc(OC)c1` as the molecule, how does the outcome [1] read?
**A.** inactive

**Q.** What about the outcome [2] of the same molecule?
**A.** inactive

**Q.** With `C[C@H](NC(CCc1ccccc1)C(=O)O)C(=O)N1CCC[C@H]1C(=O)O` (stereo partly specified) as the molecule, how does the outcome [1] read?
**A.** inactive

**Q.** What about the outcome [2] of the same molecule?
**A.** inactive

**Q.** Which results are given for `c1ccc(-c2nc[nH]c2-c2ccccc2)cc1`?
**A.** AC50 [1]: 35.5 µM (active); outcome [2]: inactive

**Q.** What does the source list for `COC(=O)[C@@H]1[C@H]2C[C@H]3c4[nH]c5ccccc5c4CCN3C[C@@H]2CC[C@@H]1O`?
**A.** outcome [1]: inactive; outcome [2]: inactive

**Q.** Which results are given for `CC(=O)Oc1cc(C(C)C)c(OCCN(C)C)cc1C`?
**A.** outcome [1]: inactive; outcome [2]: inactive

**Q.** For `CC(C)(C)NCC(O)COc1ccc(NC(=O)NC2CCCCC2)cc1` (stereo unspecified), which AC50 [1] is on record?
**A.** 39.8 µM (active)

**Q.** And the outcome [2]?
**A.** inactive
